In PubChem BioAssay AID623901 (Broad Institute, 2012):
The campaign covered roughly 340,000 compounds. About 470 (0.14%) were called active.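 How the source made its calls: active means mean activation of 30% or more, with every replicate also reaching 30%; inconclusive means mean activation of 30% or more but some replicate falls short; inactive means the rest.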 Many of the other results were omitted from the sample, so actives are more common in it than they were.

Test: miR-122 suppressors via Renilla sensor increase, primary screen, cell-based, Huh7 psiCHECK-miR122, Renilla luciferase, single point (AID 623901);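 further: 0% = median of neutral control wells and 100% = median of positive control wells; higher luciferase signal means stronger suppression of miR-122 activity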
Settings: 48 h, at 12.5 µM, hits give high values

activation, inactive:
CCC(=O)N1C[C@@H](C)[C@@H](OC)CN(C)C(=O)c2ccc(NC(=O)C3CCCCC3)cc2OC[C@H]1C -2.5%, CCOc1ccc(Br)cc1S(=O)(=O)Nc1cccc(S(=O)(=O)N(CC)CC)c1 -110%, C[C@H](CO)N1C[C@H](C)[C@@H](CN(C)S(=O)(=O)c2ccccc2)Oc2ncc(C#Cc3ccccc3F)cc2C1=O 1.81%, COc1ccc(C#Cc2cnc3c(c2)C(=O)N([C@H](C)CO)C[C@H](C)[C@H](CN(C)S(=O)(=O)c2ccc(F)cc2)O3)cc1OC 8.05%, O=C(NCCCn1ccnc1)c1cc(-c2ccccc2)on1 -98.4%, COc1ccccc1-c1cnc2c(c1)C(=O)N([C@H](C)CO)C[C@@H](C)[C@@H](CN(C)CC1CCCC1)O2 5.29%, CNC[C@@H]1Oc2cc(-c3ccccc3OC)ccc2S(=O)(=O)N([C@@H](C)CO)C[C@H]1C -2.47%, OCC(O)C1OCOC(C(O)CO)C1O (stereo unspecified) -93%, C[C@@H]1CN([C@@H](C)CO)C(=O)c2cc(/C=C/c3ccccc3)cnc2O[C@H]1CN(C)C(=O)C1CCC1 2.31%, CCC(=O)N(C)C[C@H]1Oc2cc(-c3cccc(C#N)c3)ccc2S(=O)(=O)N([C@@H](C)CO)C[C@@H]1C -7.09%, O=C(/C=C(O)/C=C/c1ccc(O)cc1)/C=C/c1ccc(O)cc1 -140%, COc1ccc(C)cc1S(=O)(=O)Nc1cc2c3c(c1)CCC(=O)N3CCC2 -150%, C[C@H]1CN([C@@H](C)CO)C(=O)c2cc(Br)cnc2O[C@H]1CN(C)Cc1cccc(F)c1 -14.9%, Cn1cnc(CCNC(=O)C[C@@H]2CC[C@@H]3[C@H](COC[C@@H](O)CN3C(=O)Nc3ccccc3)O2)c1 4.36%, C[C@@H]1CN([C@H](C)CO)C(=O)c2cc(-c3cccc(F)c3)cnc2O[C@H]1CN(C)C(=O)Nc1ccccc1F -3.89%, Cc1cc(C)cc(NS(=O)(=O)c2ccc(F)cc2)c1 -117%, C[C@@H]1CN([C@@H](C)CO)S(=O)(=O)c2ccc(C#C[C@@H](C)O)cc2O[C@@H]1CN(C)C(=O)Cc1ccccn1 2.54%, COc1ccc(OC)c(S(=O)(=O)Nc2cccc(-c3ccc4nncn4n3)c2)c1 -333%
